This passage reports outcome and AC50 results from PubChem BioAssay (EPA / NIEHS).

Results filed as inconclusive are left out. Activity calls are given as the source filed them. Rule for the calls, unless noted: active = hit-call score of the fitted dose curve at least 0.9, where 1 is the maximum; inconclusive = response in the unintended direction; inactive = score below 0.9.

Chain of THRA (gene 7067) (P10827 whole entry, looked up, the tested form may be a part): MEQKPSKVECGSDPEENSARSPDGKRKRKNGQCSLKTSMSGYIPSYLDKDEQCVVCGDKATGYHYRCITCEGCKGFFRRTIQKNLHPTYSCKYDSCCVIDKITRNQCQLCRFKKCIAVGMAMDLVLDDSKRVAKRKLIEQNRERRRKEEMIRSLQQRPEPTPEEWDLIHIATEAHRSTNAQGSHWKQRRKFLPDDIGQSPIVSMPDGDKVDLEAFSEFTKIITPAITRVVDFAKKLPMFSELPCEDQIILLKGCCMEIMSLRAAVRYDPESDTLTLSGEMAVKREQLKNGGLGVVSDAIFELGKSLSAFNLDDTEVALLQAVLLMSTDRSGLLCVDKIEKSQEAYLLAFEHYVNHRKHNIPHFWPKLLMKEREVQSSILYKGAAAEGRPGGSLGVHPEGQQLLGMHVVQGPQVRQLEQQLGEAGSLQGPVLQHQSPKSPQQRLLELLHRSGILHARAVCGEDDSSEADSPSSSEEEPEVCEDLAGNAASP

One experiment deals with Thyroid hormone receptor alpha (Rattus norvegicus) + Thyroid hormone receptor beta (Rattus norvegicus) (UniProt P18113+P63059). The experiment can be described thus: TOX21_TR_LUC_GH3_Antagonist_Followup: Tox21 GH3 Thyroid Hormone Receptor Antagonism Luciferase Follow-Up Assay (AID 2283942). The essentials:
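Antagonist mode: GH3 cells seeded 1,500/well, compounds at 15 concentrations (92 uM to 5nM final) plus T3 at 1.0 nM final, 24 h at 37C. Luciferase read with ONE-Glo after 30 min at room temperature.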
Consider `COCc1c(C(C)C)nc(C(C)C)c(/C=C/[C@@H](O)C[C@@H](O)CC(=O)O)c1-c1ccc(F)cc1`, for which the outcome was inactive.
In the case of `c1cc(N(CC2CO2)CC2CO2)ccc1OCC1CO1` (configuration not stated), the AC50 is 60.9 µM (active).
Regarding `N=c1ccn2c(n1)O[C@H]1[C@H](O)[C@@H](CO)O[C@H]12`, the outcome was inactive.
Consider `COc1ccc(C(Cl)=C(c2ccc(OC)cc2)c2ccc(OC)cc2)cc1`, for which the outcome was inactive.
In the case of `Oc1ccc(Cl)cc1Cc1cc(Cl)ccc1O`, the AC50 is 18.7 µM (active).

Another experiment has as its target THRA (gene 7067) (UniProt P10827). Nature of the experiment: TOX21_TRA_COA_Agonist_Followup_ratio: Tox21 Thyroid Hormone Receptor alpha Agonism through Coactivator Recruitment Follow-Up Assay, Ratio (AID 2283948; active = hit-call score of the fitted dose curve at least 0.9, where 1 is the maximum; inactive = score below 0.9). The essentials:
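Agonist-mode biochemical TR-FRET with TRα LBD and SRC-2 coactivator peptide; activity expressed as percent of T3 response over DMSO baseline.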
Regarding `NC(CO)(CO)CO`, the concentration at half-maximal activity (AC50) was 40.6 µM (active).
Turning to `CCCCCCC(O)CO` (configuration not stated), the result was inactive.
On to `C[Si](C)O[Si](C)(C)O[Si](C)(C)O[Si](C)C`, for which the outcome was inactive.

A further experiment shares this target. The experiment can be described thus: TOX21_TRA_COA_Antagonist_Followup_ratio: Tox21 Thyroid Hormone Receptor alpha Antagonism through Coactivator Recruitment Follow-Up Assay, Ratio (AID 2283953). The essentials:
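This follow-up to the GH3 luciferase screen checks specificity in a cell-free format. It measures SRC-2 coactivator peptide binding to TRα LBD by TR-FRET and scores loss of ratio signal relative to DMSO.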
As to `COCc1c(C(C)C)nc(C(C)C)c(/C=C/[C@@H](O)C[C@@H](O)CC(=O)O)c1-c1ccc(F)cc1`, the result was inactive.
Still for that read-out and setting: in the case of `c1cc(N(CC2CO2)CC2CO2)ccc1OCC1CO1` (configuration not stated) it was “inactive”; in that of `Cc1oncc1C(=O)Nc1ccc(C(F)(F)F)cc1`, “inactive”.
The same measure, in the same setting: with `Oc1ccc(Cl)cc1Cc1cc(Cl)ccc1O` the entry was “inactive”.

A further experiment deals with THRB (gene 7068) (UniProt P10828). The experiment can be described thus: TOX21_TRB_BLA_Antagonist_Followup_ratio: Tox21 Thyroid Hormone Receptor beta Antagonism Beta-lactamase (BLA) Follow-Up Assay, Ratio (AID 2283958). The method in brief: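 GAL4-DBD/human TRβ-LBD fusion in GeneBLAzer UAS-bla HEK293T cells, 3,000 cells/well in phenol red-free DMEM with 2% charcoal-stripped FBS; compounds at 11 concentrations in triplicate, 18 h at 37C. CCF4-AM substrate 2 h, 460:530 nm ratio relative to DMSO.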
Chain of THRB (gene 7068) (P10828 whole entry, looked up, the tested form may be a part): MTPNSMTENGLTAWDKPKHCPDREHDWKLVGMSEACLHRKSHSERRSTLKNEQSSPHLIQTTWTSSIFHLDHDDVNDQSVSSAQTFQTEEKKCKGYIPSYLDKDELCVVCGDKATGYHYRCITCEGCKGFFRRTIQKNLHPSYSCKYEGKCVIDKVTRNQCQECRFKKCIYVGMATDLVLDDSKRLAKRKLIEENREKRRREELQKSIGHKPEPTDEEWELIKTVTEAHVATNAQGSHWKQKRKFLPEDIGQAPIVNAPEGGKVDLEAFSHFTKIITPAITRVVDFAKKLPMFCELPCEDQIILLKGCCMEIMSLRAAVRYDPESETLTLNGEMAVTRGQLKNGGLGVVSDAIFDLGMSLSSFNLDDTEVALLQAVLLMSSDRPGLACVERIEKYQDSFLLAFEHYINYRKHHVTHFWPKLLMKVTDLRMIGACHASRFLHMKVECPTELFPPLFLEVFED
Turning to `COCc1c(C(C)C)nc(C(C)C)c(/C=C/[C@@H](O)C[C@@H](O)CC(=O)O)c1-c1ccc(F)cc1`, the outcome was inactive.
In the case of `c1cc(N(CC2CO2)CC2CO2)ccc1OCC1CO1` (configuration not stated), the outcome was inactive.
The same measure, in the same setting: with `N=c1ccn2c(n1)O[C@H]1[C@H](O)[C@@H](CO)O[C@H]12` the entry was “inactive”; with `Cc1oncc1C(=O)Nc1ccc(C(F)(F)F)cc1`, “inactive”.
Still for that read-out and setting: in the case of `COc1ccc(C(Cl)=C(c2ccc(OC)cc2)c2ccc(OC)cc2)cc1` it was “inactive”.
With `Oc1ccc(Cl)cc1Cc1cc(Cl)ccc1O`, the AC50 is 38.3 µM (active).

System in the next experiment: not listed separately
The experiment can be described thus: TOX21_TRB_BLA_Antagonist_Followup_viability: Viability Assessment in the Tox21 Thyroid Hormone Receptor beta Antagonism Beta-lactamase (BLA) Follow-Up Assay (AID 2283961). The essentials: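 In the same wells as the reporter read, cell health was gauged by CellTiter-Glo ATP luminescence, with signal loss indicating reduced viability. Cells had been exposed to test compounds for 18 h.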
Turning to `COCc1c(C(C)C)nc(C(C)C)c(/C=C/[C@@H](O)C[C@@H](O)CC(=O)O)c1-c1ccc(F)cc1`, the outcome was inactive.
The same measure, in the same setting: with `c1cc(N(CC2CO2)CC2CO2)ccc1OCC1CO1` (configuration not stated) the entry was “inactive”; with `N=c1ccn2c(n1)O[C@H]1[C@H](O)[C@@H](CO)O[C@H]12`, “inactive”; with `Cc1oncc1C(=O)Nc1ccc(C(F)(F)F)cc1`, “inactive”.
Still for that read-out and setting: in the case of `COc1ccc(C(Cl)=C(c2ccc(OC)cc2)c2ccc(OC)cc2)cc1` it was “inactive”.
For `Oc1ccc(Cl)cc1Cc1cc(Cl)ccc1O`, the concentration at half-maximal activity (AC50) is 23.5 µM (active).

In another experiment the target is THRB (gene 7068) (UniProt P10828). Nature of the experiment: TOX21_TRB_COA_Agonist_Followup_ratio: Tox21 Thyroid Hormone Receptor beta Agonism through Coactivator Recruitment Follow-Up Assay, Ratio (AID 2283963; active = hit-call score of the fitted dose curve at least 0.9, where 1 is the maximum; inactive = score below 0.9). The method in brief: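 Signal is the 520/495 nm emission ratio (excitation 340 nm), scaled between DMSO-only wells as 0% and T3 wells as 100%. It reflects fluorescein-labeled SRC-2 peptide recruitment to GST-TRβ ligand-binding domain detected via terbium anti-GST antibody.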
As to `NC(CO)(CO)CO`, the result was inactive.
Regarding `CCCCCCC(O)CO` (configuration not stated), the outcome was inactive.
Regarding `C[Si](C)O[Si](C)(C)O[Si](C)(C)O[Si](C)C`, the outcome was inactive.

The target is the same in another experiment. The experiment can be described thus: TOX21_TRB_COA_Antagonist_Followup_ratio: Tox21 Thyroid Hormone Receptor beta Antagonism through Coactivator Recruitment Follow-Up Assay, Ratio (AID 2283967). The method in brief: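 Cell-free TR-FRET: GST-TRb LBD (5.0 nM) with fluorescein-SRC-2 peptide (200 nM) and Tb anti-GST antibody (2 nM), 0.10% BSA. 520:495 nm emission ratio normalized to DMSO (0%) and T3 (100%).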
Turning to `COCc1c(C(C)C)nc(C(C)C)c(/C=C/[C@@H](O)C[C@@H](O)CC(=O)O)c1-c1ccc(F)cc1`, the result was inactive.
Still for that read-out and setting: in the case of `c1cc(N(CC2CO2)CC2CO2)ccc1OCC1CO1` (configuration not stated) it was “inactive”.
On to `N=c1ccn2c(n1)O[C@H]1[C@H](O)[C@@H](CO)O[C@H]12`, for which the outcome was inactive.
On the same count and under the same terms, with `Cc1oncc1C(=O)Nc1ccc(C(F)(F)F)cc1` the entry was “inactive”.
Take `Oc1ccc(Cl)cc1Cc1cc(Cl)ccc1O`: the AC50 was 38.3 µM (active).

The target in another experiment is Retinoic acid receptor RXR-alpha (Homo sapiens) (UniProt P19793). Nature of the experiment: TOX21_TR_RXR_BLA_Agonist_Followup_ratio: Tox21 Thyroid Hormone Receptor beta Retinoid X Receptor alpha (RXRa) Agonism Beta-lactamase (BLA) Follow-Up Assay, Ratio (AID 2283968). The method in brief: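 RXRa-UAS-bla HEK293T cells (GAL4 beta-lactamase reporter) were treated with compounds at 11 concentrations in triplicate for 16 h at 37C/5% CO2, then loaded with CCF4-AM substrate for 2 h at room temperature; activity is the 460:530 nm ratio versus DMSO baseline.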
Chain of Retinoic acid receptor RXR-alpha (Homo sapiens) (P19793 whole entry, looked up, the tested form may be a part): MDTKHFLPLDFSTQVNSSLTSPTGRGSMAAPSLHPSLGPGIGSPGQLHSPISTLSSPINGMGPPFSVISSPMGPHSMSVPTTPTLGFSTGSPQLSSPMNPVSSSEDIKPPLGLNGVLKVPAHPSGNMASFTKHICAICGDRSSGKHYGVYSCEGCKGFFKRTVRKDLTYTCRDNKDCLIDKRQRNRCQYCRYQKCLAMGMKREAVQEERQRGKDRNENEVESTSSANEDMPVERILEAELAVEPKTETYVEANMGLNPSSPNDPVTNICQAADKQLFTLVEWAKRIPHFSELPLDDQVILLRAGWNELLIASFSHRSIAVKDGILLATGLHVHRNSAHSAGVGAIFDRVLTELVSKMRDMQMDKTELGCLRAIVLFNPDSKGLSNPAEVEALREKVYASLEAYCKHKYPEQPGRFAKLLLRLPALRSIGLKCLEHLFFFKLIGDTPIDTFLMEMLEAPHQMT
Turning to `NC(CO)(CO)CO`, the result was inactive.
Regarding `CCCCCCC(O)CO` (configuration not stated), the result was inactive.
The same measure, in the same setting: in the case of `C[Si](C)O[Si](C)(C)O[Si](C)(C)O[Si](C)C` it was “inactive”.

System in the next experiment: not listed separately
The experiment can be described thus: TOX21_TR_RXR_BLA_Agonist_Followup_viability: Viability Assessment in the Tox21 Thyroid Hormone Receptor beta Retinoid X Receptor alpha (RXRa) Agonism Beta-lactamase (BLA) Follow-Up Assay (AID 2283970). The method in brief:
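RXRa-UAS-bla HEK293T cells seeded at 2,500/well in phenol red-free DMEM with 2% charcoal-stripped FBS, exposed to compound 16h at 37C/5% CO2 in qHTS. Viability read by CellTiter-Glo ATP luminescence; bidirectional fitting against DMSO baseline, signal loss indicating cytotoxicity.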
As for `NC(CO)(CO)CO`, the compound was called inactive.
Take `CCCCCCC(O)CO` (configuration not stated): the outcome was inactive.
Consider `C[Si](C)O[Si](C)(C)O[Si](C)(C)O[Si](C)C`, for which the outcome was inactive.

The target of a further experiment is Retinoic acid receptor RXR-alpha (Homo sapiens) (UniProt P19793). Nature of the experiment: TOX21_TR_RXR_BLA_Antagonist_Followup_ratio: Tox21 Thyroid Hormone Receptor beta Retinoid X Receptor alpha (RXRa) Antagonism Beta-lactamase (BLA) Follow-Up Assay, Ratio (AID 2283972). The essentials:
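Compounds were tested in triplicate at 11 concentrations on RXRa-bla HEK293T cells for 16 h. Substrate cleavage ratio, normalized to DMSO, gave the endpoint.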
As for `Cc1oncc1C(=O)Nc1ccc(C(F)(F)F)cc1`, the outcome was inactive.
As to `COc1ccc(C(Cl)=C(c2ccc(OC)cc2)c2ccc(OC)cc2)cc1`, the outcome was inactive.
In the case of `Oc1ccc(Cl)cc1Cc1cc(Cl)ccc1O`, the AC50 is 38.3 µM (active).

System in a further experiment: not listed separately
The experiment can be described thus: TOX21_TR_RXR_BLA_Antagonist_Followup_viability: Viability Assessment in the Tox21 Thyroid Hormone Receptor beta Retinoid X Receptor alpha (RXRa) Antagonism Beta-lactamase (BLA) Follow-Up Assay (AID 2283979). The essentials: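 RXRa-bla HEK293T cells (2,500/well, phenol red-free DMEM, 2% charcoal-stripped FBS) were attached 5 h, then exposed to compounds at 11 concentrations in triplicate for 16 h at 37C. Viability measured by CellTiter-Glo ATP luminescence, bidirectional fitting versus DMSO.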
Take `COCc1c(C(C)C)nc(C(C)C)c(/C=C/[C@@H](O)C[C@@H](O)CC(=O)O)c1-c1ccc(F)cc1`: the compound was called inactive.
Take `c1cc(N(CC2CO2)CC2CO2)ccc1OCC1CO1` (configuration not stated): the compound was classed as inactive.
Same read-out and setting: in the case of `N=c1ccn2c(n1)O[C@H]1[C@H](O)[C@@H](CO)O[C@H]12` it was “inactive”.
The same measure, in the same setting: with `Cc1oncc1C(=O)Nc1ccc(C(F)(F)F)cc1` the entry was “inactive”; with `COc1ccc(C(Cl)=C(c2ccc(OC)cc2)c2ccc(OC)cc2)cc1`, “inactive”.
As to `Oc1ccc(Cl)cc1Cc1cc(Cl)ccc1O`, the AC50 was 5.34 µM (active).

The next experiment relates to DIO1 (gene 1733). The experiment can be described thus: CCTE_GLTED_hDIO1: CCTE's human Deiodinase 1 (DIO1) Inhibition Assay, Great Lakes Toxicology and Ecology Division (GLTED) Lab (AID 2283987).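 Note: isolated human DIO1 enzyme in a cell-free setup rather than cells; enzyme activity read as free iodide liberated from substrate via Sandell-Kolthoff colorimetry.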 The method in brief: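 Chemicals are tested on human DIO1 without cells for 3 h. Uninhibited enzyme frees iodide, which speeds cerium(IV) reduction by arsenic and is read by spectrophotometry.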
In the case of `O=S(=O)(O)c1ccccc1C=Cc1ccc(-c2ccc(C=Cc3ccccc3S(=O)(=O)O)cc2)cc1`, the concentration at half-maximal activity (AC50) was 100 µM (active).
Take `CCCCCCCCCCCCCOP(=O)(O)O`: the half-maximal activity concentration (AC50) was 91 µM (active).
For the compound `Cc1ccc(N/N=c2\c(=O)cc/c(=N/Nc3ccc(S(=O)(=O)O)cc3)c2=O)c(C)c1`, the AC50 is 46.6 µM (active).
On the same count and under the same terms, in the case of `Oc1ccc(Cl)cc1Cc1cc(Cl)ccc1O` it was 99.8 µM (active); in that of `CCCCCCCC[N+](C)(CCCCCCCC)CCCCCCCC`, 70.8 µM (active).

As usually defined, the AC50 is the concentration at which the activity in the assay is half-maximal.
